Assay results taken from PubChem BioAssay (NCATS).
Where “and” joins values, the source holds several entries; their conditions need not be identical. Identical values can stand only once. Results filed as inconclusive are left out. Entries that show only a call come without a potency. Calls of active or inactive are those of the source. The call rests on the fitted dose curve; in most records, active means well fitted cell-killing curve with a large enough effect; inconclusive means small, poorly fitted or top-dose-only effect; inactive means flat fitted curve, though single readings scatter.

Experiment: Cellular viability qHTS for adrenocortical cancer (ACC) cell line NCI-H295R (AID 1963990); further: nearly all actives have a fitted effect of over 60% in size
Details: CellTiter-Glo ATP luminescence, 48 h; series mostly up to 46.1 µM
Source text: PI: Naris Nilubol, MD Surgical Oncology Program, National Cancer Institute (NCI) National Institute of Health (NIH), Bethesda, Maryland Adrenocortical cancer (ACC) is a rare malignancy with poor survival outcomes and few treatment options. Currently, mitotane is the only FDA-approved therapy for ACC. Although adjuvant radiation therapy is rarely utilized, it has the potential to improve survival in select cases. Through a quantitative high-throughput drug screen (qHTS), we identified auranofin (AF), a thioredoxin reductase (TXNRD) inhibitor, as a promising candidate drug. This study aims to evaluate whether AF can enhance the efficacy of radiation therapy in the treatment of ACC. Two human ACC cell lines, SW-13 and NCI-H295R, were screened using the National Center for Advancing Translational Sciences (NCATS) Pharmaceutical Collection (NPC) and the Mechanism Interrogation PlatE (MIPE) library (~4,991 compounds). CellTiter-Glo (Cat # G7570, Promega, Madison, WI) was utilized to measure cell viability. Described herein are the results of the corresponding viability assay.
PROTOCOL TABLE (as described by Inglese J, Shamu CE and Guy RK. 2007) SEQUENCE No. (e.g., 1, 2, 3, etc.); […] (e.g., Cells, Incubation, Reagent, etc.); VALUE; DESCRIPTION. 1; Cells; 5 uL; white, solid-bottom, 1536-well tissue-culture treated plates. 2; Time; overnight culture at 37C with 5% CO2. 3; Compounds and control; 23 nL; Kalypsis pin tool (Wako USA) equipped with a 1536-well pin head to transfer to the assay plates. 4; Time; 48 hours; 37C with 5% CO2. 5; Reagent; 4 uL; CellTiter-Glo luminescent substrate mix. 6; Time; 20 min at room temperature. 7; Detection; Luminescence; ViewLux plate reader NOTES (numbers refer to Sequence numbers above) 1. NCI-H295R cells were harvested from a T175 flask and resuspended in ITS-supplemented DMEM serum-free medium at a concentration of 300 000 cells/mL. Then 5 uL of resuspended cells were dispensed into each well of white, solid-bottom, 1536-well tissue-culture-treated plates using a multidrop combi dispenser. The plates were covered with stainless steel gasket lids. 2-3. The plates were cultured overnight at 37C with 5% CO2. Twenty-three nL of compounds (eight selected concentrations from the NPC / MIPE) or positive control (10 mM stock of bortezomib) in DMSO was transferred to each well of the assay plate using a pin tool (Kalypsys, San Diego, CA, USA). The final concentration of the compounds in the 5 uL assay volume ranged from 0.5 nM to 46 uM. 4-6. After 48 hours of incubation at 37C and 5% CO2, 4 uL of CellTilter-Glo luminescent substrate mix (Promega, Madison, WI, USA) was added to each well. Then the plates were incubated for 20 minutes at room temperature. 7. After incubation, luminescence was measured using a ViewLux plate reader (PerkinElmer, Waltham, MA, USA) with a clear filter was used to measure the number of metabolically competent cells. To determine compound activity in the qHTS assay, the titration-response data for each sample was plotted and modeled by a four-parameter logistic fit yielding IC50 and efficacy (maximal response) values. Raw plate reads for each titration point were normalized relative to positive control ([…], 100% inhibition) and DMSO-only wells (basal, 0%). REFERENCES: Inglese J, Shamu CE and Guy RK, Reporting data from high throughput screening of small molecule libraries, Nature Chemical Biology, 2007, 3(8): 438-441. doi.org/10.1038/nchembio0807-438.

SMILES | Potency
O=c1cc(-c2cccc3c2Sc2ccccc2S3)oc(N2CCOCC2)c1 | 25.1 µM (active)
O=c1[nH]sc2cc(Cl)ccc12 | 3.26 µM (active)
C[C@H](CN1CCCC1)C(=O)c1ccc(C(F)(F)F)cc1 | inactive
Clc1ccccc1C(c1ccccc1)(c1ccccc1)n1ccnc1 | 23.1 µM (active)
Cn1c(=O)c2c(ncn2CC(=O)O)n(C)c1=O | inactive
C[C@@H](N)C1CCC(C(=O)Nc2ccncc2)CC1 (stereo not given in full) | inactive
COc1ccc2c(c1)c(CC(=O)OCC(=O)O)c(C)n2C(=O)c1ccc(Cl)cc1 | inactive
O=C(O)c1[nH]n(-c2ccc(S(=O)(=O)O)cc2)c(=O)c1N=Nc1ccc(S(=O)(=O)O)cc1 | inactive
CN(C)C1CCN(C(=O)c2ccc(NC(=O)Nc3ccc(-c4nc(N5CCOCC5)nc(N5CCOCC5)n4)cc3)cc2)CC1 | 2.24 µM (active)
O=C(NNc1ccccc1)c1ccncc1 | inactive
CCN(CC)CCOC(=O)C(c1ccccc1)c1ccccc1 | inactive
C[C@H](CCC(=O)O)[C@H]1CCC2C3C[C@H](O)[C@@H]4C[C@H](O)CC[C@]4(C)C3CC[C@@]21C (stereo not given in full) | inactive
COc1ccccc1N1CCN(CCN(C(=O)C2CCCCC2)c2ccccn2)CC1 | inactive
CCc1cc(-c2n[nH]c(C)c2-c2ccc3c(c2)OCCO3)c(O)cc1O | 15.8 µM (active)
N#Cc1ccc(C(c2ccc(C#N)cc2)n2cncn2)cc1 | inactive
CCN(CC)C(=O)/C(C#N)=C/c1cc(O)c(O)c([N+](=O)[O-])c1 | inactive
C[N+]1(CC2COC(c3ccccc3)(C3CCCCC3)O2)CCCCC1 (stereo not given) | inactive
O=C(O)Cn1cnnn1 | inactive
S=P(N1CC1)(N1CC1)N1CC1 | inactive
CC(=O)Nc1c(I)c(NC(C)=O)c(I)c(C(=O)O)c1I | inactive

SMILES | Potency
NCC(=O)CCC(=O)O | inactive
CC[N+](CC)(CCNC(=O)C(=O)NCC[N+](CC)(CC)Cc1ccccc1Cl)Cc1ccccc1Cl | inactive
COc1cc2c(Oc3ccc(-c4cnc(Nc5ccc(F)cc5)n(C)c4=O)cc3F)ccnc2cc1OCCCN1CCOCC1 | 3.98 µM (active)
CC(=O)OC[C@H]1O[C@@](COC(C)=O)(O[C@H]2O[C@H](COC(C)=O)[C@@H](OC(C)=O)[C@H](OC(C)=O)[C@H]2OC(C)=O)[C@@H](OC(C)=O)[C@@H]1OC(C)=O | inactive
CC/C(=C(/CC)c1ccc(O)cc1)c1ccc(O)cc1 | 3.66 µM (active) and 8.91 µM (active)
CCCc1cc(C(N)=S)ccn1 | inactive
Oc1c(Cl)cc(Cl)c2cccnc12 | 7.94 µM (active)
C[N+](C)(C)CC[N+]1(C)Cc2c(Cl)c(Cl)c(Cl)c(Cl)c2C1 | inactive
N[C@@H](Cc1cc(I)c(Oc2cc(I)c(O)c(I)c2)c(I)c1)C(=O)O | inactive
COCCNCc1ccc(-c2cc3nccc(Oc4ccc(NC(=S)NC(=O)Cc5ccc(F)cc5)cc4F)c3s2)nc1 | 12.6 µM (active)
CNC(=O)c1cc(Oc2ccc(NC(=O)Nc3ccc(Cl)c(C(F)(F)F)c3)cc2)ccn1 | 11.2 µM (active) and 10.3 µM (active)
O=C(Nc1cc(Oc2cc(F)c(NC(=O)C3(C(=O)Nc4ccc(F)cc4)CC3)cc2F)ccn1)C1CC1 | inactive
O=C(O)Cc1csc(-c2ccc(Cl)cc2)n1 | inactive
CN=C(N)NC(=O)Nc1c(C)cccc1C | inactive
O=C1OC2(c3ccccc31)c1cc(I)c(O)c(I)c1Oc1c2cc(I)c(O)c1I | inactive
O=C1CC2(CCCC2)CC(=O)N1 | inactive
Cc1cc(N2CCOCC2)ccc1Nc1nc(NC2CCCCC2)c2[nH]cnc2n1 | 28.2 µM (active)
C[C@@H]1C[C@H]2[C@@H]3CCC4=CC(=O)C=C[C@]4(C)[C@@]3(F)[C@@H](O)C[C@]2(C)[C@@]1(O)C(=O)CO | inactive
CC[N+](C)(CC)CCOC(=O)C(O)(c1ccccc1)C1CCCCC1 (stereo not given) | inactive
CC(C)n1ncnc1-c1cn2c(n1)-c1ccc(O[C@@H](C)C(N)=O)cc1OCC2 | 0.631 µM (active)
